# The other results are listed elsewhere or left out. The source made the active and inactive calls.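 The calls were made as follows, unless noted: active = mean inhibition above about 50% in the one-dose retest (limit read from the data); inactive = the rest.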
# How the values were obtained:
# [1] = activators of apoptotic CHOP UPR arm, confirmation, cell-based, CHO-CHOP luciferase reporter, single concentration (AID 463112; in the data active = activation above about 33%;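 also: 0% = DMSO wells and 100% = tunicamycin 10 µg/mL wells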); details: CHO-CHOP cells, CHOP-luciferase reporter luminescence; at 10 µM; stronger effect = higher value; percent of tunicamycin response, DMSO as zero
# [2] = inhibition of Brca1/Bard1 split-luciferase complementation, confirmation, counter-screen for Mdm2/MdmX interaction inhibitor project, luminescence, single concentration (AID 504668; call rule not given here); details: Brca1/Bard1 bimolecular luciferase complementation counterscreen, at 8 µM, stronger effect = higher value
# [3] = biological target: Sentrin-specific protease 8 (Homo sapiens) (UniProt Q96LD8); experiment: SENP8 protease inhibitors, retest, confirmation, biochemical, luminescence, single concentration (AID 488912;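 active = mean inhibition across replicates above about 50%, limit read from the data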); details: Recombinant SENP8, Z-RLRGG-aminoluciferin luminescence, 60 min; at 12.5 µM; stronger effect = higher value
# [4] = biological target: Sentrin-specific protease 6 (Homo sapiens) (UniProt Q9GZR1); experiment: SENP6 protease inhibitors, confirmation, biochemical, luminescence, single concentration (AID 488915); details: recombinant SENP6, Z-RLRGG-aminoluciferin luminescence; at 12.5 µM; stronger effect = higher value
# [5] = biological target: Sentrin-specific protease 7 (Homo sapiens) (UniProt Q9BQF6); experiment: SENP7 protease inhibitors, retest, confirmation, biochemical, luminescence, single concentration (AID 488917); details: recombinant SENP7, Z-RLRGG-aminoluciferin luminescence, 40 min; at 12.5 µM; stronger effect = higher value
# [6] = biological target: Caspase-3 (Homo sapiens) (UniProt P42574); experiment: caspase-3 protease inhibitors, confirmation, selectivity assay for SENP inhibitor project, biochemical, single concentration (AID 488918;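 active = mean inhibition above about 50%, limit read from the data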;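 also: plate controls were enzyme with DMSO for no effect and wells without caspase-3 for full effect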); details: purified caspase-3, Z-DEVD-aminoluciferin luminescence, 60 min; at 12.5 µM; stronger effect = higher value
# [7] = luciferase luminescence interference by compounds, confirmation, artefact control for SENP inhibitor project, biochemical, single concentration, SENP8 reaction pre-completed (AID 488919;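 active = mean inhibition above about 50% when retested at one dose, limit read from the data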;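 also: plate controls were DMSO wells with completed reaction for no effect and substrate without enzyme for full effect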); details: Pre-incubated SENP8/Z-RLRGG-aminoluciferin, at 12.5 µM, stronger effect = higher value
# [8] = biological target: Protein Mdm4 (Homo sapiens) + E3 ubiquitin-protein ligase Mdm2 (Homo sapiens) (UniProt O15151+Q00987); experiment: retested Mdm2-MdmX interaction blockers, confirmation, cell-based, luminescence, single concentration, set 2 (AID 504601;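 active = mean inhibition of the luminescence signal across two replicates at or above 26 percent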); details: SaOS-2 split-luciferase Mdm2/MdmX complementation, at 8 µM, stronger effect = higher value
# [9] = biological target: Tumor necrosis factor receptor superfamily member 10B (Homo sapiens) (UniProt O14763); experiment: caspase-8 TRAIL sensitization, hit retest, confirmation, cell-based, NB7+caspase-8, with/without TRAIL, luminescence panel (AID 651596; in the data active = activity above about 50%); details: NB7 neuroblastoma + caspase-8, TRAIL sensitization, luminescence viability, with TRAIL, mean of runs, at 10 µM, stronger effect = higher value
# [10] = as above; details: NB7 neuroblastoma + caspase-8, without TRAIL, luminescence viability, without TRAIL, mean of runs, at 10 µM
# [11] = HIF-2a reporter inhibitor retest, confirmation, luminescence, 786-0 RCC cells (AID 651580;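 active = mean inhibition across four replicates of at least 40 percent at the single tested concentration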); details: HIF-2a luciferase reporter luminescence, overnight, at 18.8 µM, stronger effect = higher value
# [12] = HIF-1a luciferase reporter signal reduction – MiaPaCa-2 cells, single concentration, counter-screen for HIF-2a inhibitor project, confirmation (AID 651589;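 active = mean inhibition of the reporter signal across four replicates at the single tested dose of 50% or more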); details: MiaPaCa-2 HIF-1a luciferase reporter, desferoxamine, overnight; at 18.8 µM; stronger effect = higher value
# Chain of Caspase-3 (Homo sapiens) (P42574 28-227 limits assumed): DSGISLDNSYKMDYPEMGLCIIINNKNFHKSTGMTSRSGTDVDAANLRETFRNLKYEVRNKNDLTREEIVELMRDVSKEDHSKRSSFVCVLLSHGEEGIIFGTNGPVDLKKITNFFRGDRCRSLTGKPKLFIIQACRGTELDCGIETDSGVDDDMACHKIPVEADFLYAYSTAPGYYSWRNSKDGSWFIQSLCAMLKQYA
# Chain of Sentrin-specific protease 6 (Homo sapiens) (Q9GZR1 628-1112 limits assumed): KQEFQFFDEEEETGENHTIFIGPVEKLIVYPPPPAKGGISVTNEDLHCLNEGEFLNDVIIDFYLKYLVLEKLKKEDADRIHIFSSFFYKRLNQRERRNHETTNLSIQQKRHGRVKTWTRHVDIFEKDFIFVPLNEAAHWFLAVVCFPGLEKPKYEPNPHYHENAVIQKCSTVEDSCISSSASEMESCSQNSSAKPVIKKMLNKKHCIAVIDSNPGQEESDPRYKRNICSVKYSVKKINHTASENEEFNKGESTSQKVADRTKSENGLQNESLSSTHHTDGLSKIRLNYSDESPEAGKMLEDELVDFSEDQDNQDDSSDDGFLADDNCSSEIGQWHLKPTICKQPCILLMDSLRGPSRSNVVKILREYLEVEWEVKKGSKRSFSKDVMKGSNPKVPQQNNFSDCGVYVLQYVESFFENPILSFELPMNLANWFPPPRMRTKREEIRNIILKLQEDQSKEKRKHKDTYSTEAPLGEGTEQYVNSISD
# Chain of Sentrin-specific protease 8 (Homo sapiens) (Q96LD8 whole entry, looked up): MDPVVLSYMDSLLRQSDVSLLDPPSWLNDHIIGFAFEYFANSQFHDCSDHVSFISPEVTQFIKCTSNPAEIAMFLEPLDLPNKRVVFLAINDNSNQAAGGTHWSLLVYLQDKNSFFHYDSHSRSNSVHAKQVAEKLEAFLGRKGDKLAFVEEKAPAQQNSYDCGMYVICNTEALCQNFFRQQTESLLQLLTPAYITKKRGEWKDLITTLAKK
# Chain of Sentrin-specific protease 7 (Homo sapiens) (Q9BQF6 706-1050 limits assumed): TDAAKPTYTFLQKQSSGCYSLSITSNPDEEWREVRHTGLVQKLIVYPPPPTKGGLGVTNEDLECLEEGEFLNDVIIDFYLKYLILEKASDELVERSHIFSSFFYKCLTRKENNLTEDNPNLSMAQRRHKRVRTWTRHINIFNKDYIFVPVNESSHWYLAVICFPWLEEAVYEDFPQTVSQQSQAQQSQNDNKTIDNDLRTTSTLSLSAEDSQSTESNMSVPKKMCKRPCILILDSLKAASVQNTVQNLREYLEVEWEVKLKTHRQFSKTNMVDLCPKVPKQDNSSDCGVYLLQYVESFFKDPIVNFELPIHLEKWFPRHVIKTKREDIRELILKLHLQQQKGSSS
# Chain of Tumor necrosis factor receptor superfamily member 10B (Homo sapiens) (O14763 whole entry, looked up): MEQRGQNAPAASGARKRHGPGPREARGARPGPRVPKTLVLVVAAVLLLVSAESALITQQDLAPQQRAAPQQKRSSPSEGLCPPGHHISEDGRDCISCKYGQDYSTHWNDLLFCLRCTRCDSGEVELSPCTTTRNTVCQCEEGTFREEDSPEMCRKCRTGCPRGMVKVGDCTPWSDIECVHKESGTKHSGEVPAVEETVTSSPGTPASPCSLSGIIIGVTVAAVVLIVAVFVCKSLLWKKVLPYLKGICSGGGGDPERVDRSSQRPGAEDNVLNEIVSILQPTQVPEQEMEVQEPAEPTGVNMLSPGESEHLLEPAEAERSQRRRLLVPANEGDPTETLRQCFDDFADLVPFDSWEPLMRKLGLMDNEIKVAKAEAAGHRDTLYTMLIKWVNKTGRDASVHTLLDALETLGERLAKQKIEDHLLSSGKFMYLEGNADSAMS
# Chain of Protein Mdm4 (Homo sapiens) + E3 ubiquitin-protein ligase Mdm2 (Homo sapiens) (O15151 whole entry, looked up): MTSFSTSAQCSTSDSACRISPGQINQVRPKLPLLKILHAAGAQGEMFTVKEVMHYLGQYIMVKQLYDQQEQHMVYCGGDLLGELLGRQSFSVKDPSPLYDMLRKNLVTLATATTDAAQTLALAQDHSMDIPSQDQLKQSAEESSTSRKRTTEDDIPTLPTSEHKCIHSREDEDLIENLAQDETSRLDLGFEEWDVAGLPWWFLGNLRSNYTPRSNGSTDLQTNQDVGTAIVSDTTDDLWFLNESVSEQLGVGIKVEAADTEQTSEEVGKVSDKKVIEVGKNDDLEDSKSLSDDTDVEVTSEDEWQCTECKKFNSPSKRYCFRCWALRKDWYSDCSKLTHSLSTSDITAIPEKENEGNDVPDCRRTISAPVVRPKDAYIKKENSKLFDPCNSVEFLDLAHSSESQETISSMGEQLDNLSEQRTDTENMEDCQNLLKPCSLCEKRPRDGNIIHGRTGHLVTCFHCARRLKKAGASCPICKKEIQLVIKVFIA
# Chain of Protein Mdm4 (Homo sapiens) + E3 ubiquitin-protein ligase Mdm2 (Homo sapiens) (Q00987 whole entry, looked up): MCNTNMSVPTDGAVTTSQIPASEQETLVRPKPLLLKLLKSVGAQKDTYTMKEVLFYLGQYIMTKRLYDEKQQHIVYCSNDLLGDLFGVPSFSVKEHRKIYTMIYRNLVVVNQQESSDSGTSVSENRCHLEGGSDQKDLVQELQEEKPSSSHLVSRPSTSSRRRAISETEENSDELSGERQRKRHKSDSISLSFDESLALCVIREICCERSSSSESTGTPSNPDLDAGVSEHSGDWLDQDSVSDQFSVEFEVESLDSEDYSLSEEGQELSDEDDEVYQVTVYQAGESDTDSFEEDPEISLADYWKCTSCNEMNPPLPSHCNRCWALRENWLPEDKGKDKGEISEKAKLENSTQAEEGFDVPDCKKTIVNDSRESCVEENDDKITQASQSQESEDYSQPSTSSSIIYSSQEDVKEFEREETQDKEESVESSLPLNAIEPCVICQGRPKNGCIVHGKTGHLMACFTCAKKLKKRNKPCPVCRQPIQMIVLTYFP
compound,measurement,setting,value
COc1ccc(OC)c(Nc2nc(-c3ccc(O)c(O)c3)cs2)c1,activation,[1],187% (active)
CN(C)CCCn1c(SCc2ccc(Cl)cc2)nnc1-c1ccncc1,activation,[1],-0.025% (inactive)
O=C(NCCc1ccc(Cl)cc1)c1cccc(N2CCCC2=O)c1,activation,[1],1.95% (inactive)
COc1ccc(-c2cc(C(F)(F)F)nc(S(C)(=O)=O)n2)cc1OC,activation,[1],210% (active)
same,inhibition,[2],24.3% (active)
Nc1nc(CC(=O)CSc2ccc(Cl)cc2)nc(Nc2ccc(F)cc2)n1,activation,[1],40% (active)
same,inhibition,[2],29.2% (active)
COc1ccccc1N=Cc1c(O)c2ccccc2oc1=O,activation,[1],124% (active)
same,inhibition,[3],43.2% (inactive)
same,inhibition,[4],53.7% (active)
same,inhibition,[5],49.6% (inactive)
same,inhibition,[6],19.3% (inactive)
same,inhibition,[7],27.7% (inactive)
COc1cccc2sc(Nc3nc(C)c(C(C)=O)s3)nc12,activation,[1],58.5% (active)
same,inhibition,[3],51.3% (active)
same,inhibition,[4],47.9% (inactive)
same,inhibition,[5],83.9% (active)
same,inhibition,[6],56.6% (active)
same,inhibition,[7],72.3% (active)
CC1CC2=C(CC1/C=N/NC(N)=S)C(C)(C)CCC2 (configuration not stated),activation,[1],29.4% (inactive)
CSc1nnc(NC(=O)c2nc(S(=O)(=O)Cc3ccc(C)cc3)ncc2Cl)s1,activation,[1],87% (active)
same,inhibition,[8],100% (active)
same,activity,[9],74.5%
same,activity,[10],82.2%
O=C(CSc1cccc2cccnc12)N/N=C/c1cccnc1,activation,[1],265% (active)
C=CS(=O)c1sc(Cl)c(N2CCOCC2)c1[N+](=O)[O-] (configuration not stated),activation,[1],-10.6% (inactive)
Nc1ccccc1SC(C[N+](=O)[O-])c1ccccc1 (configuration not stated),activation,[1],-9.65% (inactive)
CCCc1cc(=S)n2c([nH]c3ccccc32)c1C#N,activation,[1],-0.45% (inactive)
CC(C)(C)Nc1nc(-c2ccccn2)nc2ccccc12,activation,[1],20.4% (inactive)
same,inhibition,[2],23.3% (active)
COc1ccc(C(=O)NCC(=O)N/N=C/c2ccc([N+](=O)[O-])o2)cc1OC,activation,[1],35.6% (active)
O=C(O)/C=C/C(=O)NNc1ccc([N+](=O)[O-])cc1,inhibition,[3],67.5% (active)
same,inhibition,[4],65.4% (active)
same,inhibition,[5],92.5% (active)
same,inhibition,[6],88.6% (active)
same,inhibition,[7],79.3% (active)
CNc1nc(Nc2ccc(C)c(Cl)c2)nc(N)c1[N+](=O)[O-],inhibition,[3],97.8% (active)
same,inhibition,[4],98.7% (active)
same,inhibition,[5],103% (active)
same,inhibition,[6],96.9% (active)
same,inhibition,[7],18.3% (inactive)
O=C(Nc1cccc([N+](=O)[O-])c1)c1ccc2c(c1)OCO2,inhibition,[3],29.3% (inactive)
same,inhibition,[4],38.2% (inactive)
same,inhibition,[5],88% (active)
same,inhibition,[6],65.1% (active)
same,inhibition,[7],9.5% (inactive)
O=C(Nc1ccccc1C(=O)Nc1ccncc1)c1ccc([N+](=O)[O-])cc1,inhibition,[3],47.2% (inactive)
same,inhibition,[4],57.2% (active)
same,inhibition,[5],85.4% (active)
same,inhibition,[6],65.1% (active)
same,inhibition,[7],10.6% (inactive)
CCCCCc1ccc(-c2ccc(C(=O)O)cc2)nc1,inhibition,[3],-2.1% (inactive)
same,inhibition,[4],54.7% (active)
same,inhibition,[5],76.9% (active)
same,inhibition,[6],9.2% (inactive)
same,inhibition,[7],63.9% (active)
Oc1ccccc1-c1cc(-c2ccc(Cl)cc2)n[nH]1,inhibition,[3],93.9% (active)
same,inhibition,[4],94.4% (active)
same,inhibition,[5],99.9% (active)
same,inhibition,[6],68.9% (active)
same,inhibition,[7],75.2% (active)
COc1cc(NC(=O)COC(=O)c2ccc([N+](=O)[O-])s2)cc(OC)c1OC,inhibition,[3],79.5% (active)
same,inhibition,[4],86.7% (active)
same,inhibition,[5],45.8% (inactive)
same,inhibition,[6],18.4% (inactive)
same,inhibition,[7],0.3% (inactive)
COCCn1nnnc1C(c1cc2ccc(OC)cc2[nH]c1=O)N1CCc2ccccc2C1 (configuration not stated),inhibition,[3],12.6% (inactive)
same,inhibition,[4],23% (inactive)
same,inhibition,[5],2.5% (inactive)
same,inhibition,[6],1% (inactive)
same,inhibition,[7],-2% (inactive)
O=C(NCc1ccccn1)c1c(O)c2c([nH]c1=O)CCCC2,inhibition,[3],-0.6% (inactive)
same,inhibition,[4],0.3% (inactive)
same,inhibition,[5],-5.1% (inactive)
same,inhibition,[6],-3.9% (inactive)
same,inhibition,[7],-3.1% (inactive)
O=[N+]([O-])c1ccccc1N/N=C1\CCc2ccccc21,inhibition,[3],-9.3% (inactive)
same,inhibition,[4],-5.8% (inactive)
same,inhibition,[5],-10.4% (inactive)
same,inhibition,[6],0.7% (inactive)
same,inhibition,[7],-0.8% (inactive)
O=C1C=CC(=O)N1c1ccc(N2CCCCC2)cc1,activation,[1],60.2% (active)
same,inhibition,[11],17.3% (inactive)
same,inhibition,[12],-4.26% (inactive)
CCOC(=O)c1c(NC(=O)CCl)sc(C(=O)N(CC)CC)c1C,activation,[1],27% (inactive)
same,activity,[9],95.3%
same,activity,[10],93.8%
COc1ccc(-n2ncc3c(SCC(=O)NNC(C)=O)ncnc32)cc1,inhibition,[3],11.5% (inactive)
same,inhibition,[4],48.8% (inactive)
same,inhibition,[5],11.2% (inactive)
same,inhibition,[6],51.3% (active)
same,inhibition,[7],5.9% (inactive)
COc1ccc(C(=O)Nc2ccc(F)cc2F)cc1,inhibition,[3],-4.2% (inactive)
same,inhibition,[4],60.2% (active)
same,inhibition,[5],87.6% (active)
same,inhibition,[6],87.1% (active)
same,inhibition,[7],67.9% (active)
COc1ccc(C(=O)COC(=O)c2ccc([N+](=O)[O-])s2)cc1OC,inhibition,[3],4.2% (inactive)
same,inhibition,[4],46.8% (inactive)
same,inhibition,[5],7.5% (inactive)
same,inhibition,[6],14.1% (inactive)
same,inhibition,[7],6.4% (inactive)
Oc1ccc(Br)cc1C=Nc1ccc2[nH]ncc2c1,inhibition,[3],5.1% (inactive)
same,inhibition,[4],2.1% (inactive)
same,inhibition,[5],-2.2% (inactive)
same,inhibition,[6],-0.8% (inactive)
same,inhibition,[7],-3.9% (inactive)
CC(=O)Nc1ccc(/C=N/NC(=O)c2cccs2)cc1,inhibition,[3],31.2% (inactive)
same,inhibition,[4],34% (inactive)
same,inhibition,[5],78.5% (active)
same,inhibition,[6],82.4% (active)
same,inhibition,[7],58.1% (active)
O=C(c1cnn2ccccc12)N1CCc2ccccc21,inhibition,[3],36.7% (inactive)
same,inhibition,[4],39.6% (inactive)
same,inhibition,[5],78.5% (active)
same,inhibition,[6],74% (active)
same,inhibition,[7],61.4% (active)
